Measurements from ChEMBL document CHEMBL2218924, “A broad activity screen in support of a chemogenomic map for kinase signalling research and drug discovery” (Biochem J, 2013).

Biological target: Ribosomal protein S6 kinase alpha-1 (Homo sapiens) (UniProt Q15418)
Settings: at 10 µM

Ribosomal protein S6 kinase alpha-1 (Homo sapiens), sequence (Q15418 whole entry): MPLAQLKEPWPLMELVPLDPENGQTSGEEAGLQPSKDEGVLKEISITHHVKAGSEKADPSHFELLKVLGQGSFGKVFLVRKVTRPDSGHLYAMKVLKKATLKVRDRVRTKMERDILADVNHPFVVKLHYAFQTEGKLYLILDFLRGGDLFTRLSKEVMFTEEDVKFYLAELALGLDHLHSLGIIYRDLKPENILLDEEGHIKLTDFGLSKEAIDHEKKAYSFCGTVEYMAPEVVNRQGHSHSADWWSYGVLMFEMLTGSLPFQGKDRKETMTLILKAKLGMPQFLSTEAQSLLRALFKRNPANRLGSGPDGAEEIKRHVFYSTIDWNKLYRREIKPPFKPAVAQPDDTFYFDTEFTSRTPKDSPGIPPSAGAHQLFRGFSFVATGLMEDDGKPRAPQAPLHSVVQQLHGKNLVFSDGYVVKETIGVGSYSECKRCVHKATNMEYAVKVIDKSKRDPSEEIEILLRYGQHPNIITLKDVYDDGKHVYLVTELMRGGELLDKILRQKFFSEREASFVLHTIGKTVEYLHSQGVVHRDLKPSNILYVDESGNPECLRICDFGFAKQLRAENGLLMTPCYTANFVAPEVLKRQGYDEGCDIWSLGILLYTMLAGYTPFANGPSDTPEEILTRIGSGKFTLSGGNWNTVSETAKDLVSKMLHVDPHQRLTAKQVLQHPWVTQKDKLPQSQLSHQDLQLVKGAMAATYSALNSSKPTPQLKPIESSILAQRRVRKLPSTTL

SMILES | residual activity [%]
COc1cc2nccc(Oc3ccc(NC(=O)Nc4cc(C)on4)c(Cl)c3)c2cc1OC | 77
O=S(=O)(NCCNC/C=C/c1ccc(Br)cc1)c1cccc2cnccc12 | 24
O=C1NC(=O)C(c2cn(CCCn3ccnc3)c3ccccc23)=C1Nc1ccccc1 | 1
COc1cc2c(cc1OC)-c1n[nH]c(Nc3cccc(F)c3)c1C2 | 79
Fc1ccc(-c2nc3n(c2-c2ccncc2)CCS3)cc1 | 81
NCCNc1ncc(C(N)=O)c(Nc2cccc(C(F)(F)F)c2)n1 | 59
O=C(O)/C=C/c1cc(Br)c(Br)c(Br)c1Br | 89
COc1ccc2c(c1)c(C1=C(c3c[nH]c4ccccc34)C(=O)NC1=O)cn2CCCN(C)C | 1
O=C1Cc2c([nH]c3ccc(Br)cc23)-c2ccccc2N1 | 77
COc1ccc(COc2ccc(Cc3cnc(N)nc3N)cc2OC)cc1 | 109
Cc1cc(C)c(/C=C2\C(=O)Nc3ccccc32)[nH]1 | 11
O=C(c1ccccc1)c1ccc(N2CCOCC2)cc1O | 85
Oc1cccc(-c2nc(N3CCOCC3)c3oc4ncccc4c3n2)c1 | 98
COc1ccc(CNC(=O)Nc2ncc([N+](=O)[O-])s2)cc1 | 109
CCN(CC)CCNC(=O)c1c(C)[nH]c(/C=C2\C(=O)Nc3ccc(Cl)cc32)c1C | 2
O=c1cc(N2CCNCC2)oc2c(-c3ccccc3)cccc12 | 96
O=C1NC(=O)C(c2c[nH]c3ccccc23)=C1c1c[nH]c2ccccc12 | 3
N#Cc1c(NC(=O)c2cccc3ccccc23)sc2c1CCCC2 | 94
CN(C)S(=O)(=O)c1ccc2c(c1)/C(=C/c1cc3c([nH]1)CCCC3)C(=O)N2 | 95
O=C1NC(=O)C(c2cn(CCCO)c3ncccc23)=C1c1cnccn1 | 99

Biological target: Ribosomal protein S6 kinase alpha-3 (Homo sapiens) (UniProt P51812)
Settings: at 1 µM

Ribosomal protein S6 kinase alpha-3 (Homo sapiens), sequence (P51812 whole entry): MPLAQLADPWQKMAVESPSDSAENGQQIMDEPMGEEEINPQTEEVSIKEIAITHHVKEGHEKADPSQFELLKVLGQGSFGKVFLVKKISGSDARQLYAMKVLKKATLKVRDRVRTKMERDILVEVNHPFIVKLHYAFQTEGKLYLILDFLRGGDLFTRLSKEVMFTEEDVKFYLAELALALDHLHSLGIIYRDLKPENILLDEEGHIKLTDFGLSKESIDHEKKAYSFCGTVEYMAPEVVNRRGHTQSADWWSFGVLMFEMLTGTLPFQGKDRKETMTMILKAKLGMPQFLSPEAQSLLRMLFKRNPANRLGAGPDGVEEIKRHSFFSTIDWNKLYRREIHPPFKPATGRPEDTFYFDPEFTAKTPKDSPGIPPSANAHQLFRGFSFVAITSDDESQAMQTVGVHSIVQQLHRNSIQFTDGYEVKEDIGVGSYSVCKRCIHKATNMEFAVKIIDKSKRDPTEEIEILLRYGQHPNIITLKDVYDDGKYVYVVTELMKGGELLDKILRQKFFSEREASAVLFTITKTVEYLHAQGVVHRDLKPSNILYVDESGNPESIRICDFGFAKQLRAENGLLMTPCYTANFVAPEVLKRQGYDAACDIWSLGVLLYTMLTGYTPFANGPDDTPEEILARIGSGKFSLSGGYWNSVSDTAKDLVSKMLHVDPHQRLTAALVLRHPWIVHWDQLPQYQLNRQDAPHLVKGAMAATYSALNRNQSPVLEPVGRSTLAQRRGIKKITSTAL

SMILES | residual activity [%]
Nc1nccc(-c2c(-c3ccc(F)cc3)ncn2C2CCNCC2)n1 | 54
COc1cc2nccc(Oc3ccc(NC(=O)Nc4cc(C)on4)c(Cl)c3)c2cc1OC | 60
O=S(=O)(NCCNC/C=C/c1ccc(Br)cc1)c1cccc2cnccc12 | 26
O=C1NC(=O)C(c2cn(CCCn3ccnc3)c3ccccc23)=C1Nc1ccccc1 | 3
COc1cc2c(cc1OC)-c1n[nH]c(Nc3cccc(F)c3)c1C2 | 63
Fc1ccc(-c2nc3n(c2-c2ccncc2)CCS3)cc1 | 64
O=C1Cc2c([nH]c3ccc([N+](=O)[O-])cc23)-c2ccccc2N1 | 56
O=C(O)/C=C/c1cc(Br)c(Br)c(Br)c1Br | 59
NC(=O)c1ccc(-c2nc(-c3ccc4c(c3)OCCO4)c(-c3ccccn3)[nH]2)cc1 | 56
COc1ccc2c(c1)c(C1=C(c3c[nH]c4ccccc34)C(=O)NC1=O)cn2CCCN(C)C | 2
O=C1Nc2ccccc2/C1=C\c1c(Cl)[nH]c2ccccc12 | 60
CCOC(=O)c1c(C)[nH]c(/C=C2\C(=O)Nc3ccccc32)c1C | 88
COc1ccc(COc2ccc(Cc3cnc(N)nc3N)cc2OC)cc1 | 64
Cc1cc(C)c(/C=C2\C(=O)Nc3ccccc32)[nH]1 | 26
O=C(c1ccccc1)c1ccc(N2CCOCC2)cc1O | 45
COc1ccc(-c2cnc3c(-c4ccsc4)cnn3c2)cc1 | 67
Oc1cccc(-c2nc(N3CCOCC3)c3oc4ncccc4c3n2)c1 | 70
O=C(Nc1nc2ccccc2n1CCN1CCOCC1)c1cccc([N+](=O)[O-])c1 | 104
CC(C)N(CCC(=O)c1ccc2ccccc2c1)Cc1ccccc1 | 54
CCN(CC)CCNC(=O)c1c(C)[nH]c(/C=C2\C(=O)Nc3ccc(Cl)cc32)c1C | 11
O=c1cc(N2CCNCC2)oc2c(-c3ccccc3)cccc12 | 51
O=C1NC(=O)C(c2c[nH]c3ccccc23)=C1c1c[nH]c2ccccc12 | 27
N#Cc1c(NC(=O)c2cccc3ccccc23)sc2c1CCCC2 | 49
CN(C)S(=O)(=O)c1ccc2c(c1)/C(=C/c1cc3c([nH]1)CCCC3)C(=O)N2 | 61
O=C1NC(=O)C(c2cn(CCCO)c3ncccc23)=C1c1cnccn1 | 41

Biological target: Ribosomal protein S6 kinase alpha-3 (Homo sapiens) (UniProt P51812)
Settings: at 10 µM

SMILES | residual activity [%]
Nc1nccc(-c2c(-c3ccc(F)cc3)ncn2C2CCNCC2)n1 | 36
COc1cc2nccc(Oc3ccc(NC(=O)Nc4cc(C)on4)c(Cl)c3)c2cc1OC | 35
O=S(=O)(NCCNC/C=C/c1ccc(Br)cc1)c1cccc2cnccc12 | 6
O=C1NC(=O)C(c2cn(CCCn3ccnc3)c3ccccc23)=C1Nc1ccccc1 | 1
COc1cc2c(cc1OC)-c1n[nH]c(Nc3cccc(F)c3)c1C2 | 39
Fc1ccc(-c2nc3n(c2-c2ccncc2)CCS3)cc1 | 52
NCCNc1ncc(C(N)=O)c(Nc2cccc(C(F)(F)F)c2)n1 | 35
O=C1Cc2c([nH]c3ccc([N+](=O)[O-])cc23)-c2ccccc2N1 | 34
O=C(O)/C=C/c1cc(Br)c(Br)c(Br)c1Br | 43
NC(=O)c1ccc(-c2nc(-c3ccc4c(c3)OCCO4)c(-c3ccccn3)[nH]2)cc1 | 53
COc1ccc2c(c1)c(C1=C(c3c[nH]c4ccccc34)C(=O)NC1=O)cn2CCCN(C)C | -1
O=C1Nc2ccccc2/C1=C\c1c(Cl)[nH]c2ccccc12 | 25
CCOC(=O)c1c(C)[nH]c(/C=C2\C(=O)Nc3ccccc32)c1C | 75
COc1ccc(COc2ccc(Cc3cnc(N)nc3N)cc2OC)cc1 | 64
Cc1cc(C)c(/C=C2\C(=O)Nc3ccccc32)[nH]1 | 5
O=C(c1ccccc1)c1ccc(N2CCOCC2)cc1O | 38
COc1ccc(-c2cnc3c(-c4ccsc4)cnn3c2)cc1 | 51
Oc1cccc(-c2nc(N3CCOCC3)c3oc4ncccc4c3n2)c1 | 64
O=C(Nc1nc2ccccc2n1CCN1CCOCC1)c1cccc([N+](=O)[O-])c1 | 83
CC(C)N(CCC(=O)c1ccc2ccccc2c1)Cc1ccccc1 | 52
CCN(CC)CCNC(=O)c1c(C)[nH]c(/C=C2\C(=O)Nc3ccc(Cl)cc32)c1C | 1
O=c1cc(N2CCNCC2)oc2c(-c3ccccc3)cccc12 | 36
O=C1NC(=O)C(c2c[nH]c3ccccc23)=C1c1c[nH]c2ccccc12 | 3
N#Cc1c(NC(=O)c2cccc3ccccc23)sc2c1CCCC2 | 51
CN(C)S(=O)(=O)c1ccc2c(c1)/C(=C/c1cc3c([nH]1)CCCC3)C(=O)N2 | 42
O=C1NC(=O)C(c2cn(CCCO)c3ncccc23)=C1c1cnccn1 | 45
